Screen size: about 390,000 compounds; about 4,700 (1.2%) were called active. About 4% were inconclusive and are not listed. The call rests on the fitted dose curve; in most records, active means well fitted inhibition curve with a large enough effect; inconclusive means small, poorly fitted or top-dose-only effect, or another doubt; inactive means no such curve, though single readings can be large or run the other way. The entries come from a sample that favours actives as a whole. A call without a number means that no potency is given here.
Potency means the concentration at half of the fitted maximal effect.

DNA polymerase eta (Homo sapiens), sequence (Q9Y253 whole entry, looked up): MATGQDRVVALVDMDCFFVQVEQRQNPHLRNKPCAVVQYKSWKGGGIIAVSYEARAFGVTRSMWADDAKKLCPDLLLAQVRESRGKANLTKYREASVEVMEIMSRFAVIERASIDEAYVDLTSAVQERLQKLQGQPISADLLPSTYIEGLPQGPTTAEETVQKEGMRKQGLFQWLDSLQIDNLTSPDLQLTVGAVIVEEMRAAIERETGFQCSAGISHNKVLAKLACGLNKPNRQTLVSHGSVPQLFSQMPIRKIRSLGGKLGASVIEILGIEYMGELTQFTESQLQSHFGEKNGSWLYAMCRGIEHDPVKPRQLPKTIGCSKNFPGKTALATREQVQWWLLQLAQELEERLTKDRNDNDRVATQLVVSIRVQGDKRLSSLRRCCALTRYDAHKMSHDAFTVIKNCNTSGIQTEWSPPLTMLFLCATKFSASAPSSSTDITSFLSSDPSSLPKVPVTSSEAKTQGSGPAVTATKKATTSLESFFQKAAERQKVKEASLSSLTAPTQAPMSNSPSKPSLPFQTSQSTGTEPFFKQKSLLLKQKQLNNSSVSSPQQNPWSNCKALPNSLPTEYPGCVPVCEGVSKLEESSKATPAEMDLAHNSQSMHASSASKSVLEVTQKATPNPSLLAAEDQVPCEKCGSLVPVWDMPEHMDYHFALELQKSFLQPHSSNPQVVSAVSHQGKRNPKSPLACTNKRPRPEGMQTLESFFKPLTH

The assay concerns the target DNA polymerase eta (Homo sapiens) (UniProt Q9Y253). Put plainly: qHTS for Inhibitors of Polymerase Eta. Particulars: recombinant Pol eta, fluorescent DNA replication assay; series mostly up to 114 µM. In outline:
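Fluorescent replication assay: 50 nM final substrate added after a 15 min room-temperature compound preincubation with 10 nM enzyme. Signal taken at 0 min and again at 10 min.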
In the case of `COc1ccccc1-n1c(SCC(=O)O)nc2sc3c(c2c1=O)CCC3`, the Potency result is “inactive”. Under `Cc1cccc(NC(=O)CSc2nc3c(c(=O)[nH]2)CCCC3)c1C` stands “inactive”; under `COC(=O)c1ccc(COc2ccc(/C=C/C(=O)c3ccc(OC)c(CSCC(=O)O)c3)cc2OC)cc1`, 20 µM (active). On to `O=c1n(Cc2cccc(C(F)(F)F)c2)c2ccccc2c2nc(-c3ccccc3)nn12`, for which the Potency result was “inactive”. As for `CCOC(=O)c1cc(OC(=O)c2ccccc2Cl)n(-c2ccccc2)n1`, the entry is “inactive”; as for `C=C(C)C(=O)Nc1cccc(C2=NOC3(C2)C[C@H](C(N)=O)N(C(=O)C(c2ccccc2)c2ccccc2)C3)c1` (some centres undefined), 3.98 µM (active); as for `Cc1ccc2nc3c(cc(C(=O)NC4CCCCC4)c(=N)n3C(C)C)c(=O)n2c1`, “inactive”.

As for `Cc1ccc(OCC(=O)Nc2ccc3oc(=O)ccc3c2)cc1C`, the Potency result was “inactive”. `COc1ccc(NC(=O)CCNS(=O)(=O)c2ccc3c(c2)CCCC(=O)N3)cc1Cl`: the Potency result was “inactive”.

As for `COc1ccc(N(C)C(=O)C2CCN(S(=O)(=O)c3cc(Br)cc4c3N(C(C)=O)CC4)CC2)cc1`, the Potency entry was “inactive”. As for `Cc1ccc2nc(COc3ccc(NC(=O)COc4ccccc4F)cc3)cc(=O)n2c1`, the entry is “inactive”. `CC(=O)c1cc(C#N)c(SCC(=O)Nc2nccs2)nc1C`: the Potency result is “inactive”. As for `CCOc1ccccc1NC(=O)CSc1ncc(S(=O)(=O)c2ccc(C(C)(C)C)cc2)c(=O)[nH]1`, the figure is 89.1 µM (active). Under `COc1cc(NC(=O)CCn2nc(C)cc2C)cc(OC)c1OC` stands “inactive”; under `CCOC(=O)c1ccc(NC(=O)c2csc3c2CCCCC3)cc1`, “inactive”. As for `CCN1C(=O)c2ccccc2Sc2ccc(NC(=O)Cc3ccc(OC)cc3)cc21`, the entry is “inactive”; as for `O=[N+]([O-])c1cc(Cl)cc(/C=N/NC(=S)Nc2cc(S(=O)(=O)N3CCOCC3)ccc2Cl)c1O`, 50.1 µM (active). `COc1ccc(CCNC(=O)c2c3c(nc4ccccc24)C(=O)N(C2CCCCC2)C3)cc1OC`: the Potency entry is “inactive”. As for `CCC(=O)N1CCc2cc(Br)cc(S(=O)(=O)CCC(=O)N3CCN(c4ccc(F)cc4)CC3)c21`, the entry is “inactive”; as for `CC(=O)c1ccc(NC(=O)c2nc(-c3ccc(C)cc3)n3c2CCCCC3)cc1`, “inactive”. In the case of `O=C(CN1c2ccccc2S(=O)(=O)c2ccccc21)Nc1cccc(C(F)(F)F)c1`, the Potency entry was “inactive”. For the compound `COc1ccc(NC(=O)CCCc2nnc3n(CCC(C)C)c(=O)c4sccc4n23)c(OC)c1`, the Potency result is “inactive”. Under `CN(C)S(=O)(=O)c1cccc(-c2nn(-c3ccccc3)cc2/C=C2\SC(=S)N(CC(=O)O)C2=O)c1` stands 35.5 µM (active). Under `CCCn1c(NCc2ccc(N(CC)CC)cc2)nc2ccccc21` stands “inactive”. For the compound `CCc1nc2cccnc2n1-c1ccc(CC(=O)Nc2c(C)cccc2C)cc1`, the Potency entry was “inactive”. As for `CCCn1c2ccccc2c2cnn(CC(=O)N(C)c3ccccc3CC)c(=O)c21`, the entry is “inactive”; as for `C1=C(N2CCOCC2)/C(=C/c2nc3ccccc3[nH]2)CC1`, 20 µM (active); as for `N=C1C(c2nc3ccccc3s2)=C(O)CN1NC(=O)c1ccc([N+](=O)[O-])cc1`, 50.1 µM (active). Turning to `CCOC(=O)c1ccc(N2C(=O)c3n[nH]c(-c4ccco4)c3C2c2ccc(O)cc2)cc1` (centres undefined), the Potency entry was “inactive”. Take `O=C(c1ccc(CS(=O)Cc2ccccc2Cl)o1)N1CCN(c2ccccc2)CC1` (centres undefined): the Potency entry was “inactive”. Under `COc1ccccc1-n1c(C)nc2cc(C(=O)NCc3ccc4c(c3)OCO4)ccc21` stands “inactive”; under `O=S(=O)(Nc1ccc2[nH]ncc2c1)c1ccccc1Cl`, “inactive”; under `Cc1ccc(-c2nn(-c3ccccc3)cc2/C=C2\SC(=S)N(CCCCCC(=O)O)C2=O)o1`, 44.7 µM (active).

`Cc1oc(-c2ccccc2F)nc1CN1CCC(C(=O)NCCc2ccc(Cl)cc2)CC1`: the Potency entry was “inactive”. `CC(C(=O)Nc1ccc(O)c(C(=O)O)c1)N1C(=O)/C(=C/c2cccs2)SC1=S` (centres undefined): the Potency is 79.4 µM (active). Regarding `CCCN1C(=O)C(O)(CC(=O)c2ccc(CC)cc2)c2cc(Br)ccc21` (centres undefined), the Potency result is “inactive”. As for `COCOc1cc(O)c(C(=O)/C=C/c2ccc(OCOC)c(OCOC)c2)c(OCOC)c1`, the entry is “inactive”. As to `COC(=O)c1ccccc1NS(=O)(=O)c1ccc2c(c1)CCCN2C(C)=O`, the Potency result was “inactive”. As for `COc1cc2nc(SCc3ccc(F)cc3)n3nc(CCn4c(C)nc5ccccc54)nc3c2cc1OC`, the entry is “inactive”; as for `COc1cccc(CNS(=O)(=O)c2ccc3c(c2)CC(C)N3C(=O)C2CCC2)c1` (centres undefined), “inactive”; as for `COc1cc(NS(=O)(=O)c2ccc(N/C=C(\C=O)c3nc4cc(Cl)ccc4o3)cc2)nc(OC)n1`, 31.6 µM (active). Regarding `CC(NC(=O)CCc1cn(Cc2ccccc2Cl)c2ccccc12)c1ccccc1` (centres undefined), the Potency entry was “inactive”.

In the case of `Cc1cc(=O)n2[nH]c(-c3sccc3-n3c(C)ccc3C)cc2n1`, the Potency is 22.4 µM (active). As for `COc1ccccc1OCC(=O)Nc1nnc2n1CCS2`, the entry is “inactive”. Under `CCOc1ccc(NC(=O)C/C(C)=N/NC(=O)Cc2cccs2)cc1` stands “inactive”; under `COc1cccc(NC(=O)CN(C)C(=O)c2cc(Cl)nc3ccccc23)c1`, “inactive”; under `Cc1cc(C)c(C(=O)CSc2nc(C)cc(=O)[nH]2)c(C)c1`, “inactive”.

For the compound `CC1=C(C)C(=O)OC(C(C)C2CCC3C4CC=C5CC(OC6OC(COC7OC(CO)C(O)C(O)C7O)C(O)C(O)C6O)CC(O)C5(C)C4CCC23C)C1` (centres undefined), the Potency result was “inactive”. On to `Cc1ccc(-c2cc(C(=O)NN)n[nH]2)o1`, for which the Potency entry is “inactive”. For the compound `CCCc1nn2c(=O)cc(COC(=O)c3ccc(NC(=O)C(C)Oc4ccccc4)cc3)nc2s1` (centres undefined), the Potency entry is “inactive”. As for `CN(c1ccccc1)S(=O)(=O)c1ccc(Cl)c(C(=O)OCC(=O)NCc2ccco2)c1`, the Potency was 31.6 µM (active). Under `Cc1ccc(F)cc1NC(=O)CCSc1nc(-c2ccco2)cc(C(F)(F)F)n1` stands “inactive”.

Take `CC1=C(c2ccc(C)cc2)S(=O)(=O)NC1=NCCCN1CCN(c2cc(C)ccc2C)CC1`: the Potency entry was “inactive”.

Turning to `Cc1ccccc1-c1nc2scc(CCNC(=O)C(=O)Nc3ccc(F)cc3F)n2n1`, the Potency entry was “inactive”. Consider `COc1ccc(OC)c(NC(=O)CN2CCCN(Cc3cc(C)ccc3C)S2(=O)=O)c1`, for which the Potency entry was “inactive”. As for `CCc1ccccc1OCC(=O)Nc1nnc(C2CC2)s1`, the entry is “inactive”; as for `Cc1ccc(-n2c(=O)c3cccnc3n2CC(=O)NCc2ccc(F)cc2)cc1C`, “inactive”. Under `COc1ccccc1C(=O)N/C(=C/c1ccco1)C(=O)Nc1ccc(C(=O)O)cc1` stands 17.8 µM (active); under `CN=C1S/C(=C\c2c(OC)cc(OC)cc2OC)C(=O)N1C`, “inactive”; under `CCOc1ccccc1NC(=O)c1ccc2c(c1)CCN2S(=O)(=O)c1ccc(C)cc1`, “inactive”. As for `CCOc1ccc(NC(=O)C(=O)NCCc2csc3nc(-c4ccccc4F)nn23)cc1`, the Potency entry was “inactive”.

`O=C(CC1N=C2c3ccccc3N=C(SCc3ccc(F)cc3)N2C1=O)NCc1cccs1` (centres undefined): the Potency entry was “inactive”. Under `Cc1ccc(C(=O)NCCSc2c(C)[nH]c3ccccc23)cc1C` stands “inactive”.

On to `CCCOc1ccc(C2c3c(-c4ccccc4O)n[nH]c3C(=O)N2Cc2cccnc2)cc1` (centres undefined), for which the Potency entry is “inactive”. Regarding `CCOC(=O)C1=C(c2ccccc2)Nc2ncnn2C1c1ccc(Cl)cc1` (centres undefined), the Potency result is “inactive”.

Regarding `COc1ccccc1CNCc1ccc(C(=O)O)s1`, the Potency entry was “inactive”. For the compound `CCc1ccc(-n2nnc(-c3nc(-c4ccccc4)no3)c2C)cc1`, the Potency entry is “inactive”. As for `CCc1ccc(NC(=O)CN2C(=O)CCSc3ccc(S(=O)(=O)N4CCCC4)cc32)cc1`, the entry is “inactive”; as for `O=C(Nc1ccc(OC(F)(F)F)cc1)C1CCCN(S(=O)(=O)c2ccc(Br)s2)C1` (centres undefined), “inactive”; as for `O=C(COC(=O)c1ccc(Br)o1)NC12CC3CC(CC(C3)C1)C2`, “inactive”. Turning to `Cc1cccc(NC(=O)CSc2nc(-c3ccco3)cc(C(F)(F)F)n2)c1C`, the Potency result is “inactive”. Under `O=C(CN1CCN(c2ncc(C(F)(F)F)cc2Cl)CC1)Nc1ccc2c(c1)OCO2` stands “inactive”; under `CCc1cccc(NC(=O)c2cnc(N3CCOCC3)c3ccccc23)c1`, “inactive”; under `O=C(Nc1nnc(S(=O)(=O)N2CCCc3ccccc32)s1)c1cccc(F)c1`, 50.1 µM (active).

Turning to `CC(C)CC(=O)NCC(c1ccc2c(c1)OCO2)N1CCN(c2ccc(F)cc2)CC1` (centres undefined), the Potency result is “inactive”.

In the case of `Cc1ccc(S(=O)(=O)N2[C@@H](c3ccccc3F)C(C(=O)O)=CC[C@H]2c2ccc(Cl)cc2)cc1`, the Potency result is “inactive”. For the compound `CN(C(=O)COC(=O)c1cc(-c2ccco2)nc2ccccc12)C1CCS(=O)(=O)C1` (centres undefined), the Potency was 6.31 µM (active). As for `Cc1nc(C)c(-c2nnc(-c3cccc(S(=O)(=O)N(C)C)c3)o2)cc1C(=O)NN`, the entry is “inactive”; as for `Cc1cc(=O)c2cc(C(=O)Nc3cccc(C)c3C)ccc2[nH]1`, “inactive”; as for `COc1cccc(C(=O)Nc2ccc(-c3cc(C(F)(F)F)nn3-c3ccccc3)cc2)c1`, “inactive”. Under `CCOc1ccccc1NC(=O)Cn1c(=O)n(Cc2ccccc2)c(=O)c2c(C)c(C(=O)N(C)C)sc21` stands “inactive”; under `O=[N+]([O-])c1ccc(C=Nc2ccc(Cl)cc2Cl)s1`, 89.1 µM (active); under `Cn1nnc2c(N3CCN(c4ccccc4)CC3)ncnc21`, “inactive”. Under `Cc1ccc(N(Cc2cc(=O)[nH]c3ccccc23)C(=O)CCl)cc1` stands 56.2 µM (active). As to `COc1cc(NS(=O)(=O)c2ccc3c(c2)OCC(C(=O)N2CCCC2)O3)cc(OC)c1` (centres undefined), the Potency result was “inactive”.

With `O=C(CCc1nc(CN2CCN(S(=O)(=O)c3ccc(F)cc3)CC2)no1)N1CCCCC1`, the Potency result is “inactive”. Under `Cc1nn(CC(=O)NCCc2ccccc2)c(=O)c2c1sc1ccccc12` stands “inactive”; under `NS(=O)(=O)c1ccc2nc(NC(=O)CS(=O)(=O)c3ccc(F)cc3)sc2c1`, 79.4 µM (active). Take `Cc1ccc(/C=C/C(=O)Nc2ccc([N+](=O)[O-])c(NC(=O)/C=C/c3ccc(C)o3)c2)o1`: the Potency is 8.91 µM (active). Under `Fc1ccc(C(Nc2ccc(Cl)c(C(F)(F)F)c2)c2nnc(-c3ccccc3)o2)cc1` (centres undefined) stands “inactive”.

As to `CCN(C(=O)COC(=O)/C=C/c1nc2ccccc2s1)C1CCS(=O)(=O)C1` (centres undefined), the Potency result was “inactive”. `O=C(CSc1oc(-c2ccccc2)nc1S(=O)(=O)c1ccc(Br)cc1)NC1CCCCC1`: the Potency result was “inactive”.

Turning to `O=C(O)c1ccc(COc2c(F)c(F)cc(F)c2F)o1`, the Potency is 44.7 µM (active). As for `CCOc1ccccc1/C=c1\sc2nc(-c3ccco3)nn2c1=O`, the figure is 7.94 µM (active).

The record behind these values is PubChem BioAssay AID588591 (National Center for Advancing Translational Sciences (NCATS), 2011).
